# Pf growth 48h: P. falciparum growth inhibition at 48 hours (one generation); Potency, µM (top dose mostly 28.7 µM), for the others: at the highest dose activity change, negative = inhibition, usual class: inhibitors; AID 504832; actives 5.9% (n = 310,000); P. falciparum luciferase growth in erythrocytes, 48 h
#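 In quantitative HTS format, infected erythrocytes bearing luciferase-reporter parasites were treated for a single generation at 37 C. Luminescence after adding detection reagent served as the growth measure.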
# AMA1 RON2 block: AMA1-RON2 (P. falciparum) interaction inhibition | AID 720542 | Potency, µM (doses to about 58.2 µM), without a hit: at the top dose activity change, negative = inhibition, most hits filed as inhibitors | AlphaScreen AMA1-biotinylated RON2 peptide binding | actives 0.2% (n = 360,000);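 also: 0% = vehicle wells and -100% = peptide control; nearly all actives have a fitted effect of over 45% in size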
#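 AMA1 (3D7) with his tag at 25 nM final met compounds first, then biotinylated RON2 peptide at 25 nM; detection used donor plus acceptor beads, 10 µg/mL apiece, read by AlphaScreen after 30 min at room temperature.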
# Pf growth 96h: P. falciparum growth inhibition at 96 hours; P. falciparum luciferase reporter growth, 96 h; actives 6.9% (n = 320,000); Potency, µM (series often up to 28.7 µM), for inactives: at the highest dose activity change, negative = inhibition, usual class: inhibitors; AID 504834
#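 Infected RBCs, 2% Hct / 0.05% parasitemia final; luciferase-reporter P. falciparum; cpd 96 h, 37 C, 5% CO2; luciferase detection reagent; luminescence.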
# HCV inh: HCV inhibition. Huh7.5.1 HCVcc-Cre infection, luciferase reporter, 44 h. Potency, µM (highest dose often 41.8 µM), for the others: at the highest dose activity change, negative = inhibition, hits mostly inhibitors. actives 3.4% (n = 340,000). AID 651820
#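 Reporter virus HCVcc-Cre (~0.5 moi) infects cells exposed to compound; seeding density 1,000 cells/well with 4 h settling beforehand. Luminescence, 15 sec read, taken 44 h post-infection following a 15 min RT substrate incubation.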
# An asterisk follows results filed as active; i = inactive; u = inconclusive; x = no result shown; [ ] = another dose, or the depositor's remark. Sampled rows, rich in hits. Any-hit rate of the full collection: about 11%. Calls follow the shape of the dose curve; as a rule, active = well fitted curve in the direction sought with a large enough effect; inconclusive = small, poorly fitted or top-dose-only effect, or another doubt; inactive = no such curve, though single readings can be large; an effect the other way counts as inactive or inconclusive. Unless noted, % is scaled to controls: 0 for no effect and ±100 for the full control effect; potency is read from the fitted curve at half-maximal effect.
SMILES,Pf growth 48h,AMA1 RON2 block,Pf growth 96h,HCV inh
OCCC1CN(Cc2cccn2-c2cccnc2)CCN1C1CCCC1 (stereo unspecified),26.7%,-1.2%,-27.9%,-12.0%
Cc1cccc(N=C2NC(=O)/C(=C/c3cccnc3)S2)c1C,13.1µM*,-5.3%,u,14.8%
CSc1ccc(CNC(C)C(O)c2ccccc2)cc1 (stereo unspecified),1.85µM*,-0.1%,-1.7%,11.7%
CCCCn1c(N)c(N(CC(C)C)C(=O)c2cc(-c3ccc(OC)cc3)nc3ccccc23)c(=O)[nH]c1=O,x,-7.8%,x,1.1%
Cc1ccc(C)n1-c1c(C(=O)NN)cnn1-c1ccccc1,10.4µM*,29.8%,u,5.3%
COc1ccccc1N1CCN(C(=O)/C=C/c2c(Cl)nc3ccccn23)CC1,u,12.9%,39.2%,11.2µM*
Cc1cccc(N=C2NC(=O)/C(=C/c3cccnc3)S2)c1,u,-3.5%,u,-11.5%
NNCCc1ccccc1,u,-7.6%,u,-2.7%
COc1ccc(CN2CC(C(=O)N3CC(C)CC(C)C3)CC2=O)cc1 (stereo unspecified),28.3%,-6.7%,3.7µM*,17.9%
CC1CCN(CCCNC(=O)c2cc3sccc3n2C)CC1,8.4%,-3.7%,-2.9%,-4.0%
CCc1ccc(-c2cc(C)no2)cc1S(=O)(=O)N1CCCN(Cc2ccc(F)cc2)C1,u,-2.6%,u,10µM*
CCOC(=O)c1c(NC(=O)CSc2nnc(C)s2)sc2c1CCC(C)C2 (stereo unspecified),11.7µM*,-9.8%,16.5%,11.2µM*
CC(C)c1ncc(C(O)c2cccc3ccccc23)n1C (stereo unspecified),-11.6%,4.0%,u,-0.1%
COC(=O)C1=C(c2ccc(F)cc2F)C[C@@H]2CC[C@H]1N2C(=O)NCCOc1ccccc1Cl,u,-4.1%,10.4µM*,u
COc1ccc(N2CCN(Cc3cc(=O)oc4cc(C)c(Cl)c(C)c34)CC2)cc1,4.15µM*,-21.4%,-21.3%,1.8%
Cc1cc(C)c(C(=O)c2ccc(C(=O)NC(C)(C)C)cc2)c(C)c1,x,9.5%,3.29µM*,u
Cc1[nH]c(=O)[nH]c(=O)c1S(=O)(=O)N1CCCC(C(=O)N2CCN(c3cccc(C(F)(F)F)c3)CC2)C1 (stereo unspecified),-15.0%,-8.2%,0.3%,15.3%
COc1cc(-c2nc(=S)[nH][nH]2)cc(OC)c1OC,38.8%,106.4%,16.8%,19.7%
COC(=O)c1nc2nc(-c3cccs3)cc(C(F)(F)F)n2n1,11.7%,-28.0%,-13.3%,8.4%
O=C(Nc1ccnn1C1CCN(C2CCC2)CC1)c1ccccc1Cl,13.4%,14.8%,94.0%,1.2%
CN(C)CCCNC(=O)c1cc(Br)ccc1Cl,x,18.0%,9.28µM*,6.8%
COc1ccc2nc3cc(Cl)ccc3c(Nc3cc(C(C)C)c(O)cc3C)c2c1,0.0208µM*,15.8µM*,0.0657µM*,11.2µM*
O=C(c1cccs1)N1CCCC(c2nc3c(nnn3Cc3cccc(Cl)c3)c(=O)[nH]2)C1 (stereo unspecified),u,-1.0%,9.4%,23.1%
O=C(CN1C(=O)/C(=C\c2ccccc2Cl)Oc2ccccc21)NCc1cccnc1,-13.1%,17.7%,-36.8%,-5.1%
c1csc(CCNc2ncnc3sc4c(c23)CCC4)c1,x,4.1%,u,7.94µM*
SMILES,Pf growth 48h,AMA1 RON2 block,Pf growth 96h,HCV inh
C=C[C@]1(C)C[C@@H](OC(=O)CSCCN(CC)CC)[C@]2(C)C(C)CC[C@]3(CCC(=O)[C@H]32)[C@@H](C)[C@@H]1O (stereo partly specified),13.1µM*,-5.1%,2.08µM*,u
CC1=C(C)SC(=C(C#N)c2nnc(N3CCOCC3)n2-c2ccccc2)S1,u,10.3%,9.28µM*,-10.1%
C=CCOC(=O)C1=C(C)NC(C)=C(C(=O)OCC=C)C1c1cn(-c2ccccc2)nc1-c1ccco1,u,-0.2%,3.7µM*,10.7%
C=CCN1c2ccccc2Sc2cnccc21,x,3.3%,x,x
CCOC(=O)CC(NC(=O)C(Cc1ccc(N(CCCl)CCCl)cc1)NC(C)=O)C(=O)OCC (stereo unspecified),9.28µM*,-16.8%,10.6%,u
CCCCCn1c(SCc2cccc(C)c2)nc2c1c(=O)[nH]c(=O)n2C,u,-6.2%,9.28µM*,u
O=C(c1cc2ccccn2n1)N1CCN(c2cccc(C(F)(F)F)c2)CC1,5.3%,-5.5%,9.28µM*,3.6%
Cc1ccc(-c2cn(-c3ccc(SC(F)F)cc3)c3[n+]2CCC3)cc1,0.37µM*,-7.2%,u,u
COc1ccc(S(=O)(=O)N(C)CC(=O)N2CCN(c3ccc(F)cc3)CC2)cc1OC,-23.0%,2.4%,x,-7.6%
CC(C)(C)CC(=O)Nc1cccc2c1CCCC2,x,5.8%,-6.4%,4.6%
O=C1C=C(O)C(n2cncn2)C(c2ccc3c(c2)OCO3)C1 (stereo unspecified),u,6.2%,57.1%,31.6%
O=C1C(CSCc2ccccc2)NC(=S)N1c1ccccc1 (stereo unspecified),u,89.6%,-5.5%,-18.2%
Cc1ccc(NC(=O)CO/N=C/c2ccccc2C)c(C)c1,u,9.1%,2.33µM*,-6.1%
Cc1ccc(N2C3=C(C(=O)CC(C)(C)C3)C(c3cn(C)nc3C)C3=C2CC(C)(C)CC3=O)cc1,x,0.3%,x,u
O=C(Nc1cnn(Cc2c(Cl)cccc2Cl)c1)c1ccc([N+](=O)[O-])cc1,u,-7.7%,13.1µM*,u
CCc1ccc(OCC(=O)Nc2ccc(S(=O)(=O)N3CCCC3)cc2)c(Br)c1,13.1µM*,-13.8%,x,u
CC1=NNC(=O)/C1=C\c1cn(-c2ccccc2)nc1-c1ccccc1,u,-3.7%,-8.9%,11.2µM*
CC(C)c1cc(Cn2c3ccccc3c(=O)n2C(C)Cn2cc(-c3ccccc3)nn2)on1 (stereo unspecified),x,4.2%,x,x
CC1(C)CC(=O)C(=Cc2cn(-c3ccccc3)nc2-c2ccc(Cl)cc2)C(=O)C1,8.8%,-1.3%,u,u
CC(=O)N1CCC(C(=O)NCCOc2ccc(C)cc2)CC1,5.0%,-3.4%,6.1%,19.1%
CCOc1ccc(-c2noc(-c3cccnc3)n2)cc1OC,141.5%,-4.3%,9.28µM*,-12.2%
COc1cccc(-c2csc(N3CCN(C(=S)Nc4cccc(Cl)c4)CC3)n2)c1,u,7.9%,-12.4%,u
CC1CCC2(CC1)NC(=O)N(CC(=O)Nc1cccc(S(=O)(=O)N3CCCC3)c1)C2=O (stereo unspecified),u,4.6%,-25.7%,u
COc1ccc(NC(=O)CSc2nc3c(c(=O)n2C)SCC3)cc1OC,-5.6%,0.0%,1.6%,-16.8%
CC(C)(C)Nc1c(-c2ccc(O)cc2)nc2ccc(Cl)cn12,10.4µM*,-11.5%,16.2%,2.6%
COC(=O)CCCC1=CC2=CC(=O)C(C)(OC(=O)c3cccs3)C(=O)C2=CN1Cc1ccccc1 (stereo unspecified),13.1µM*,13.6%,u,-11.2%[8.37 µM]
COc1ccc(C)cc1NC(=O)/C=C/c1ccc(OC)c(S(=O)(=O)N2CCOCC2)c1,9.28µM*,-10.7%,5.22µM*,u
